In PubChem BioAssay (Tox21) one finds outcome and Potency data, which are given here for eight compounds.

Inconclusive results are not listed. Active and inactive are the calls of the source. Unless noted, calls follow the shape of the dose curve; as a rule, active = well fitted curve in the direction sought with a large enough effect in the repeat runs; inconclusive = weak or mixed curves; inactive = no such curve, though single readings can be large; an effect the other way counts as inactive or inconclusive. Where a SMILES comes first, the peptide text is derived from it.

A short description of test [1]: qHTS assay to identify small molecule agonists of the NFkB signaling pathway (AID 1159509; active = well fitted curve in the direction sought with a large enough effect in the signal ratio in the repeat runs, not every such curve was filed as active; the % refers to the signal ratio; also: series mostly up to about 61 µM). The method in brief: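 Pathway activation was measured in ME-180 cells stably expressing beta-lactamase under NF-kB response element control. Substrate cleavage was read as the 460/530 nm emission shift after 5 hr compound incubation.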
In general terms: In qHTS, concentration-response curves come from the screen itself.

Test [2] in a line: qHTS assay to identify small molecule agonists of the NFkB signaling pathway - cell viability counter screen (AID 1159515; calls by dose curve; also: series mostly up to about 61 µM; nearly all actives have a fitted effect of over 55% in size). The procedure, abridged: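 Read by CellTiter-Glo luminescence (30 min, room temperature) in the wells also used for the beta-lactamase FRET read. ME-180 NFkB-bla cells at 2,000 per well were plated overnight, then exposed to compound for 5 hr at 37 C.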
Test [3] in a line: qHTS assay to identify small molecule agonists of the endoplasmic reticulum stress response signaling pathway (AID 1159516; active = well fitted activation curve with a large enough effect in the signal ratio in the repeat runs, not every such curve was filed as active; the % refers to the signal ratio). The procedure, abridged:
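Ratiometric FRET readout (405 nm excitation; 460 and 530 nm emission) of a beta-lactamase gene driven by the ER stress response element, after 2 hr substrate loading. HeLa ESRE-bla cells were seeded overnight and treated with compounds for only 5 hr at 37 C.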

Test [4] is described as follows: qHTS assay to identify small molecule agonists of the endoplasmic reticulum stress response signaling pathway - cell viability counter screen (AID 1159517; calls by dose curve; also: series mostly up to about 61 µM; nearly all actives have a fitted effect of over 50% in size). The method in brief:
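In parallel with the ESRE reporter read, cytotoxicity was scored by CellTiter-Glo luminescence (30 min, room temperature) on HeLa ESRE-bla cells dosed for 5 hr.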

Test [5] can be described thus: qHTS assay to identify small molecule antagonists of the retinoid-related orphan receptor gamma (ROR-gamma) signaling pathway - cell viability counter screen (AID 1159520). Also: nearly all actives have a fitted effect of over 50% in size. The procedure, abridged:
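Tet-on ROR gamma CHO cells were given compounds for 2 hr, then doxycycline hyclate at 1 uM final, and incubated 16 hr at 37 C. Viability was measured as ATP content by CellTiter-Glo luminescence.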

Test [6] concerns the target Nuclear receptor ROR-gamma (Homo sapiens) (UniProt P51449). Description: qHTS assay to identify small molecule antagonists of the retinoid-related orphan receptor gamma (ROR-gamma) signaling pathway (AID 1159521; also: top concentration of the series differs between compounds; nearly all actives have a fitted effect of over 50% in size). The method in brief: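 Luminescence readout (ONE-Glo, 30 min RT) after 16 h doxycycline induction; loss of signal scored as antagonism. CHO cells with TET-inducible RORγ and RORE-LUC reporter; compounds added 2 h before 1 uM final doxycycline.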

A short description of test [7]: qHTS assay to identify small molecule agonists of the AP-1 signaling pathway - cell viability counter screen (AID 1159525; calls by dose curve; also: nearly all actives have a fitted effect of over 55% in size). The method in brief: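 Same-well cytotoxicity counter screen of the Tox21 10K library in ME-180 cells. The readout is ATP-dependent luminescence after 5 h compound treatment. Data are normalised to DMSO and tetra n-octyl ammonium bromide controls.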

The nature of test [8]: qHTS assay to identify small molecule agonists of the AP-1 signaling pathway (AID 1159526; calls by dose curve).
The target in test [9] is Retinoic acid receptor RXR-alpha (Homo sapiens) (UniProt P19793). Description: qHTS assay to identify small molecule agonists of the RXR signaling pathway (AID 1159527; calls by dose curve; also: nearly all actives have a fitted effect of over 35% in size; also: potency is read from the fitted curve at half-maximal effect). The method in brief:
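Agonist mode; 9-cis retinoic acid positive control. HEK 293T UAS-bla reporter cells, 2% charcoal-stripped FBS, 16 hr compound exposure at 37 C/5% CO2. LiveBLAzer B/G FRET substrate 2 hr RT; ex 405, em 460/530 nm.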

The nature of test [10]: qHTS assay to identify small molecule agonists of the RXR signaling pathway - cell viability counter screen (AID 1159529). Also: series mostly up to about 77 µM; nearly all actives have a fitted effect of over 50% in size. The procedure, abridged:
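Luminescence from CellTiter-Glo (30 min, RT) measured viability in the same wells as the beta-lactamase reporter readout. Cells: GeneBLAzer RXR-alpha HEK 293T, 2% charcoal-stripped FBS. Compound exposure 16 hr, 37 C.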

A short description of test [11]: qHTS assay to identify small molecule antagonists of the retinoid acid receptor (RAR) signaling pathway - cell viability counter screen (AID 1159551). Also: nearly all actives have a fitted effect of over 35% in size. The method in brief:
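Cytotoxicity counter screen: ATP content quantified by CellTiter-Glo luminescence in C3RL4 cells treated 6 hr at 37 C with compound and retinol (1 uM final). Cells plated at 1,000/well and cultured overnight before dosing.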

Test [12] can be described thus: qHTS assay to identify small molecule antagonists of the retinoic acid receptor (RAR) signaling pathway (AID 1159552; also: nearly all actives have a fitted effect of over 50% in size). The procedure, abridged: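 Luminescence from a RARE luciferase reporter in C3RL4 cells served as read-out. Cells received compounds together with 1 uM final retinol and incubated 6 hr at 37 C before detection reagent was added for 30 min at room temperature.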

Test [13] is described as follows: qHTS assay to identify small molecule agonists of the retinoic acid receptor (RAR) signaling pathway (AID 1159553). The method in brief: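 Luminescence was measured 30 min after luciferase reagent addition at room temperature. Before that, C3RL4 reporter cells (1,000 per well, plated overnight) were treated with compound for 6 hr at 37 C and 5% CO2.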
Test [14] in a line: qHTS assay to identify small molecule antagonists of the estrogen related receptor (ERR) signaling pathway from Tox21 library - cell viability counter screen (AID 1224834). Also: nearly all actives have a fitted effect of over 30% in size. The method in brief:
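CellTiter-Fluor fluorescence, read after 30 min at 37 C, measures viability of ERR cells. Cells plated at 2,000/well and incubated 6 h before pin-tool compound addition, then exposed 17.5 hours at 37 C.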

Test [15] concerns the target Luciferin 4-monooxygenase (Photinus pyralis) (UniProt P08659). The test can be described thus: qHTS assay to identify small molecule inhibitors of firefly luciferase (AID 1224835). Also: series mostly up to about 120 µM; nearly all actives have a fitted effect of over 25% in size. The method in brief: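 Biochemical qHTS: compounds run as interplate titrations against purified firefly enzyme, with D-luciferin and ATP each at its KM concentration. Light output recorded by CCD imaging.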

Test [16] is described as follows: qHTS assay to identify small molecule agonists of the constitutive androstane receptor (CAR) signaling pathway - cell viability counter screen (AID 1224836). Also: series mostly up to about 92 µM; nearly all actives have a fitted effect of over 45% in size. The procedure, abridged: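 Viability read-out: CellTiter-Fluor fluorescence after 23 h compound exposure at 37 C/5% CO2 in double-stable HepG2-CYP2B6-hCAR cells, with PK11195 present at 0.75 uM final; compounds tested in 15-point titration.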

Test [17] can be described thus: qHTS assay to identify small molecule antagonists of the constitutive androstane receptor (CAR) signaling pathway - cell viability counter screen (AID 1224837). Also: series mostly up to about 92 µM; nearly all actives have a fitted effect of over 45% in size. The procedure, abridged:
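Cytotoxicity counter-screen: CellTiter-Fluor fluorescence after 23 h compound exposure (15-point qHTS) in double-stable HepG2-CYP2B6-hCAR cells, with 50 nM CITCO added.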

For test [18], the target named is Nuclear receptor subfamily 1 group I member 3 (Homo sapiens) (UniProt Q14994). Description: qHTS assay to identify small molecule antagonists of the constitutive androstane receptor (CAR) signaling pathway (AID 1224838).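 Also: HepG2 cells stably expressing hCAR with CYP2B6 luciferase reporter stimulated by CITCO; nearly all actives have a fitted effect of over 40% in size.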 The method in brief: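 Antagonism measured as luciferase signal (ONE-Glo, 30 min, room temperature) in CAR-stimulated cells: HepG2-CYP2B6-hCAR double-stable line exposed 24 hr at 37 C to compound in a 15-point series plus 50 nM CITCO.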

For test [19] the target is unchanged. The test can be described thus: qHTS assay to identify small molecule agonists of the constitutive androstane receptor (CAR) signaling pathway (AID 1224839).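 Also: HepG2 cells stably carrying human CAR and a CYP2B6 luciferase reporter; series mostly up to about 92 µM; nearly all actives have a fitted effect of over 15% in size.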 The method in brief:
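Luminescence read-out (ONE-Glo, 30 min, room temperature) from double-stable HepG2-CYP2B6-hCAR cells exposed 24 h to 15-point compound series in presence of 0.75 uM PK11195 final.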

Luciferin 4-monooxygenase (Photinus pyralis), sequence (P08659 whole entry, looked up): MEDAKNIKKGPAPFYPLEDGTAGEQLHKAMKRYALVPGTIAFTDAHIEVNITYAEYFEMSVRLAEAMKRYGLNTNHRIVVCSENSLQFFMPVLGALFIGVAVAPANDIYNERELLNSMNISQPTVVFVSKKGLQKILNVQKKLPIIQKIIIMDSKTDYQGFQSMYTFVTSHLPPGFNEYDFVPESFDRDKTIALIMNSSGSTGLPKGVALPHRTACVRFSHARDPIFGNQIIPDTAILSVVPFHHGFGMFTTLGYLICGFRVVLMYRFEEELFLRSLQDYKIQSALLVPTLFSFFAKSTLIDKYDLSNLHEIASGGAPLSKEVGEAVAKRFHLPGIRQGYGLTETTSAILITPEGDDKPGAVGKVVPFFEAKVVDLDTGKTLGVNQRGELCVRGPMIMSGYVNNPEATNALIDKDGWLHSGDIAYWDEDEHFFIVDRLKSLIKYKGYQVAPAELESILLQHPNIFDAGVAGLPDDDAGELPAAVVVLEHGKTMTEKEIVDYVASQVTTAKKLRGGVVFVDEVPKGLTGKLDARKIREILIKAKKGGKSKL
Nuclear receptor subfamily 1 group I member 3 (Homo sapiens), sequence (Q14994 whole entry, looked up): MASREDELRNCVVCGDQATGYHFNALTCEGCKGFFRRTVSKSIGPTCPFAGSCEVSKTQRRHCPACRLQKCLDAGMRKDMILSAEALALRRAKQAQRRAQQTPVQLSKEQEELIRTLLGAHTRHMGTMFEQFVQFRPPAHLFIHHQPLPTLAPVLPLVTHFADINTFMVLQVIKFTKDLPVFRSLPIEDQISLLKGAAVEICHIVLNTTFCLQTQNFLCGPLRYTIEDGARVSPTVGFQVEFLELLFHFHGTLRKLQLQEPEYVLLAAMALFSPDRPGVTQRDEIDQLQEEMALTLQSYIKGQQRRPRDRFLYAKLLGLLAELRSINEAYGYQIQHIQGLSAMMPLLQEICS
Retinoic acid receptor RXR-alpha (Homo sapiens), sequence (P19793 whole entry, looked up): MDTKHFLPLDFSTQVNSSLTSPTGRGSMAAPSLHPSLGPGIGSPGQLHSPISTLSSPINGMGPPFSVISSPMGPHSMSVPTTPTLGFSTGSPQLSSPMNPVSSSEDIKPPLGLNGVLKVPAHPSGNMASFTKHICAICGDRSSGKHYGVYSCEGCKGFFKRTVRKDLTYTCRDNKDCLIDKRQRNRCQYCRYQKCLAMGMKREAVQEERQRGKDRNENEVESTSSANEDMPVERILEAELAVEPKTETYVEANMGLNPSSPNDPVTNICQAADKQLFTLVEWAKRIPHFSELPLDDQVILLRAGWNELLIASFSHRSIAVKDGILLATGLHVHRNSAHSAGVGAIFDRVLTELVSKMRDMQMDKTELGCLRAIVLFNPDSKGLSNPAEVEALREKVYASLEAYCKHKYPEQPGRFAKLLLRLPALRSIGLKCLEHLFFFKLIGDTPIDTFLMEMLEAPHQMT

For the compound `COC(=O)/C=C\C(=O)O`, the compound was classed as inactive in test [1], in [2], in [3], in test [4], in test [5] and in [6]. The outcome in test [7], in test [8], in test [10], in test [11], in test [12] and in test [14] was inactive. Further, the compound was called inactive in [16] and in test [17]. Also, the Potency entry in test [9], in test [13], in test [15], in test [18] and in [19] was “inactive” in each case.
As for `CC(=O)N[C@@H](CO)C(=O)N[C@@H](CC(=O)O)C(=O)N[C@@H](CCCCN)C(=O)N1CCC[C@H]1C(=O)O` (Ac-SDKP-OH), the result in test [1], in test [2], in test [3], in test [4], in test [5] and in test [6] was inactive. Besides, the result in [7], in test [8], in [10], in [11], in test [12] and in test [14] was inactive. For the same compound, the compound was classed as inactive in test [16] and in [17]. In addition, the Potency entry in [9], in [13], in [15], in test [18] and in [19] was “inactive” each time.
Turning to `COCCc1ccccn1`, the result in [1], in test [2], in test [3], in test [4], in [5] and in test [6] was inactive. For the same compound, the compound was classed as inactive in test [7], in test [8], in [10], in test [11], in test [12] and in test [14]. Moreover, the outcome in [16] and in test [17] was inactive. Also, the Potency entry in test [9], in test [13], in test [15], in test [18] and in [19] was “inactive” throughout.
On to `NCc1ccc(S(N)(=O)=O)cc1`, for which the call in [1], in test [2], in [3], in test [4], in test [5] and in [6] was inactive. In addition, the call in test [7], in [8], in test [10], in test [11], in [12] and in [14] was inactive. Moreover, the compound was called inactive in [16] and in [17]. Further, the Potency entry in test [9], in test [13], in test [15], in test [18] and in test [19] was “inactive” in each case.
Take `CC(C)c1ccc(C=O)cc1`: the result in [1], in test [2], in [3], in test [4], in test [5] and in [6] was inactive. Also, the compound was called inactive in test [7], in test [8], in test [10], in test [11], in test [12] and in test [14]. Moreover, the result in [16] and in [17] was inactive. Moreover, the Potency in test [9] is 43.6 µM (active). Further, the Potency result in [13], in test [15], in [18] and in [19] was “inactive” throughout.
Turning to `c1ccc(-c2nn[nH]n2)cc1`, the result in [1], in test [2], in test [3], in [4], in test [5] and in [6] was inactive. Further, the call in test [7], in test [8], in test [10], in [11], in test [12] and in test [14] was inactive. The call in test [16] and in test [17] was inactive. In addition, the Potency result in test [9], in test [13], in [15], in test [18] and in test [19] was “inactive” throughout.
In the case of `COc1nc(N)nc2nc[nH]c12`, the outcome in [1], in test [2], in test [3], in test [4], in test [5] and in test [6] was inactive. Moreover, the outcome in test [7], in test [8], in test [10], in [11], in test [12] and in test [14] was inactive. The compound was called inactive in test [16] and in test [17]. In addition, the Potency entry in [9], in [13], in test [15], in [18] and in [19] was “inactive” in each case.
For the compound `OCC(O)CN1CCN(c2ccccc2)CC1` (configuration not stated), the call in [1], in test [2], in test [3], in [4], in [5] and in test [6] was inactive. Further, the compound was called inactive in test [7], in test [8], in test [10], in test [11], in test [12] and in test [14]. Also, the result in [16] and in test [17] was inactive. For the same compound, the Potency entry in test [9], in test [13], in test [15], in test [18] and in test [19] was “inactive” each time.
